Key:
Assay in all cases: DAPPL (digital affinity profiling via proximity ligation, sequencing); 10 mM Tris-HCl pH 7.5, 50 mM NaCl, 1 mM DTT, 4% glycerol, room temperature, 30 min; GST-TFs on glutathione beads, 16-mer random dsDNA library, 0.1% formaldehyde crosslink after washing; high values mean tight binding
Conditions in all cases: protein: recombinant; tags: N-terminal GST; dsDNA, one strand shown
FLI1 = target: T1, FLI1 (Homo sapiens, UniProt Q01543 1-452)
T1 sequence: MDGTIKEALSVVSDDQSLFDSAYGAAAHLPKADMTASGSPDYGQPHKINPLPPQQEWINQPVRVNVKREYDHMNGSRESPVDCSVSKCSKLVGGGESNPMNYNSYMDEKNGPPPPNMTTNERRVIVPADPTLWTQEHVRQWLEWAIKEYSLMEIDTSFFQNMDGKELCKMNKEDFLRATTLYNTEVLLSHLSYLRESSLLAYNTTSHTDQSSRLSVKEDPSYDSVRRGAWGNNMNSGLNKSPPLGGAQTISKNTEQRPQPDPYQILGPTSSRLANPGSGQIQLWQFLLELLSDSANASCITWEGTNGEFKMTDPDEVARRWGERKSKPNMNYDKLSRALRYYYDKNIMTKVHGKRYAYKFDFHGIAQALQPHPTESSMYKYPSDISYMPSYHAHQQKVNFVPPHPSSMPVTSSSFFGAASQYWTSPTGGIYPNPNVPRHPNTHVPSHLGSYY
Method in brief: (§1)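 Beads coated with glutathione captured GST-fused human transcription factors that had been expressed in yeast, and the factors were then given DNA barcodes and pooled with a tag-only sample. The pools were incubated with 200 nmole of a random double-stranded 16-mer DNA library in Tris/NaCl/DTT/glycerol buffer for 30 min at room temperature, washed, crosslinked with 0.1% formaldehyde and proximity-ligated with BsaI/T4 ligase at 37 °C for 1 h. PCR amplification and Illumina NextSeq500 sequencing came last. Binding signal is each hexamer's read frequency for a factor divided by its frequency for the tag-only sample.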

ELK1 = target: T2, ELK1 (Homo sapiens, UniProt P19419 1-428)
T2 sequence: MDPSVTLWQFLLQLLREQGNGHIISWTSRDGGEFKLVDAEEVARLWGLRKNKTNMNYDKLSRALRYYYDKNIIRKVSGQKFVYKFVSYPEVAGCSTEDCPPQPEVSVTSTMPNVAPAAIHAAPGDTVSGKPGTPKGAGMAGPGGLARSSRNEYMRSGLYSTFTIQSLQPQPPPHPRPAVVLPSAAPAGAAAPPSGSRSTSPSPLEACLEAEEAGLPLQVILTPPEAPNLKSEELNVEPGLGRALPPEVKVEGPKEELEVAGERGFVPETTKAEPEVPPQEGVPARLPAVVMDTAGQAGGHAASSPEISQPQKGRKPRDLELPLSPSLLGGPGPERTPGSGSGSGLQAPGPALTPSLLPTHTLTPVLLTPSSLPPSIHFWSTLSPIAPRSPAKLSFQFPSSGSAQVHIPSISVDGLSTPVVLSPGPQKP
Method in brief: as §1

GABPA = target: T3, GABPA (Homo sapiens, UniProt Q06546 1-454)
T3 sequence: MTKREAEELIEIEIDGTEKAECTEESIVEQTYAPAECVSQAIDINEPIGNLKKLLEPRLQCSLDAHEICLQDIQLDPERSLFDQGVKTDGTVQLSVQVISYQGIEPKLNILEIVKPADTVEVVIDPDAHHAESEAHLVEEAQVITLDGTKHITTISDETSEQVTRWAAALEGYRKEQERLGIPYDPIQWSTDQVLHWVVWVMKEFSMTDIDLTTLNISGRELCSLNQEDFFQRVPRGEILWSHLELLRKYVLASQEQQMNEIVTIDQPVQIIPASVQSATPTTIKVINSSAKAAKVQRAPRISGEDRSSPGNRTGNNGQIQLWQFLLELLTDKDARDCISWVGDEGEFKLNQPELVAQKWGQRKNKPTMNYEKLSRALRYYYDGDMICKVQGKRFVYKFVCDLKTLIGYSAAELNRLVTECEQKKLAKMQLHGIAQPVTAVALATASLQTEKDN
Method in brief: as §1

ERG = target: T4, ERG (Homo sapiens, UniProt P11308 1-479)
T4 sequence: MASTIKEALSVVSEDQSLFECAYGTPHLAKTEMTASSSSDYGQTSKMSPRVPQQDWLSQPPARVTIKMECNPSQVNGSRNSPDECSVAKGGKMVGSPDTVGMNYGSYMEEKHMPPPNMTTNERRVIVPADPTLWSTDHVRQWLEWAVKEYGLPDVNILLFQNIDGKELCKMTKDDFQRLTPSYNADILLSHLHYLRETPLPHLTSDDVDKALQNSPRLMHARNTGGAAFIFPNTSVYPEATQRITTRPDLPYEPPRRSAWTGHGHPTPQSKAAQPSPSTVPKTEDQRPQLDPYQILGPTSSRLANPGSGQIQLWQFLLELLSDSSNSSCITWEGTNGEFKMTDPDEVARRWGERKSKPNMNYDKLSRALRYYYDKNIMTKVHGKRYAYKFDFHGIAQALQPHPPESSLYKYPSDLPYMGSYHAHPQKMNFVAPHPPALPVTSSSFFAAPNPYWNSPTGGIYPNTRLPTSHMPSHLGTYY
Method in brief: as §1

ELF1 = ELF1 (Homo sapiens, UniProt P32519 1-619)
Method in brief: as §1

EHF = target: T5, EHF (Homo sapiens, UniProt Q9NZC4 1-300)
T5 sequence: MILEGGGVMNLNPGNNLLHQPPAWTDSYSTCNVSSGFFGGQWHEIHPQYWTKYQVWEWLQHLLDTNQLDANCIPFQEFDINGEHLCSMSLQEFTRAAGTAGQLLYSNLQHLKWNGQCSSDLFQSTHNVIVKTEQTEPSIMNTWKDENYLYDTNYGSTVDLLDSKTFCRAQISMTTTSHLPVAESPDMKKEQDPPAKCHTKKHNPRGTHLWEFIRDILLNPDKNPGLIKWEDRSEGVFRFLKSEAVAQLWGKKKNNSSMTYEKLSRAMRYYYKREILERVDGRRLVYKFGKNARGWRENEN
Method in brief: as §1

SPI1 [1] = target: SPI1 (Homo sapiens, UniProt P17947 1-270)
Method in brief: as §1

SPIB = SPIB (Homo sapiens, UniProt Q01892 1-262)
Method in brief: as §1

ELK3 = target: T6, ELK3 (Homo sapiens, UniProt P41970 1-407)
T6 sequence: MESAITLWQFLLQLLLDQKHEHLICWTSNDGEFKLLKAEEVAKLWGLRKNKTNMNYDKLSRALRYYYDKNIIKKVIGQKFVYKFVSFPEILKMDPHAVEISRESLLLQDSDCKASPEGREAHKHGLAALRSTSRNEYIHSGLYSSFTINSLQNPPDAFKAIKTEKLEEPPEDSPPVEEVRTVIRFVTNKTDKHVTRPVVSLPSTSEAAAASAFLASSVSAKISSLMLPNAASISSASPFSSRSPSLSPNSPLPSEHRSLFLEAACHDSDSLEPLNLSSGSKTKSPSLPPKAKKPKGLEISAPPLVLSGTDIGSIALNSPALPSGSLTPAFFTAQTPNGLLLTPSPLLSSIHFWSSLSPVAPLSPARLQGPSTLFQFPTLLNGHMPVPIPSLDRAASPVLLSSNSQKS
Method in brief: as §1

SPI1 [2] = target: SPI1 (Homo sapiens, UniProt P17947 1-270); remark: listed apart in the source
Method in brief: as §1

Sequence of ELF1 (P32519 whole entry): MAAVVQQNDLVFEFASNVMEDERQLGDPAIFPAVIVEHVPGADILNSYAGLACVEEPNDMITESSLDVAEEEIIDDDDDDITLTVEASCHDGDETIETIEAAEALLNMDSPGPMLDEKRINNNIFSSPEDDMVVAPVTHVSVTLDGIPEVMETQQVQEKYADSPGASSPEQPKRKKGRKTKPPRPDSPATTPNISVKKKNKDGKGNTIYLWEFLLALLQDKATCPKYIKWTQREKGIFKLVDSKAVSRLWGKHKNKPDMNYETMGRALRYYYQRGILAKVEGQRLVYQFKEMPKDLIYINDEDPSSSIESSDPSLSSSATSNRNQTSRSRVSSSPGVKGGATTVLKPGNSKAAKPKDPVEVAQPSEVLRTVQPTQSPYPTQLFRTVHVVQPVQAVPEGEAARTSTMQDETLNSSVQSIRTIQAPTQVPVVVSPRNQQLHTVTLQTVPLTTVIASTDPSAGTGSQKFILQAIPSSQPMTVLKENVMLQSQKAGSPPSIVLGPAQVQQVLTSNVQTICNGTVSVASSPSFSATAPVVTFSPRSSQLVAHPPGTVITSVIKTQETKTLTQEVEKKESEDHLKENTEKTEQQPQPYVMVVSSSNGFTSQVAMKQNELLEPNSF
Sequence of SPIB (Q01892 whole entry): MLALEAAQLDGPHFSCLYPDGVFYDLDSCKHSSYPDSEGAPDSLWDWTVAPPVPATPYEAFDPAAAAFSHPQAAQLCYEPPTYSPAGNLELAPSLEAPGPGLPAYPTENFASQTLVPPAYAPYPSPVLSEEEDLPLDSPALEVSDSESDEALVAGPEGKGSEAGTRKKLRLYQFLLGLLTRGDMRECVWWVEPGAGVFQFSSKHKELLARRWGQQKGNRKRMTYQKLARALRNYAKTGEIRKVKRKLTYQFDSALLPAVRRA

## ATTTTT
FLI1
  binding signal: 1.14 fold enrichment (6-mer frequency, TF over GST control)
ELK1
  binding signal: 1.14 fold enrichment (6-mer frequency, TF over GST control)
GABPA
  binding signal: 1.13 fold enrichment (6-mer frequency, TF over GST control)
ERG
  binding signal: 1.1 fold enrichment (6-mer frequency, TF over GST control)
ELF1
  binding signal: 1.14 fold enrichment (6-mer frequency, TF over GST control)
EHF
  binding signal: 1.22 fold enrichment (6-mer frequency, TF over GST control)
SPI1 [1]
  binding signal: 1.18 fold enrichment (6-mer frequency, TF over GST control)
SPIB
  binding signal: 1.19 fold enrichment (6-mer frequency, TF over GST control)
ELK3
  binding signal: 1.12 fold enrichment (6-mer frequency, TF over GST control)

## GCCCTA
FLI1
  binding signal: 1.29 fold enrichment (6-mer frequency, TF over GST control)
ELK1
  binding signal: 1.24 fold enrichment (6-mer frequency, TF over GST control)
GABPA
  binding signal: 1.21 fold enrichment (6-mer frequency, TF over GST control)
ERG
  binding signal: 1.15 fold enrichment (6-mer frequency, TF over GST control)
ELF1
  binding signal: 1.19 fold enrichment (6-mer frequency, TF over GST control)
EHF
  binding signal: 1.12 fold enrichment (6-mer frequency, TF over GST control)
SPI1 [1]
  binding signal: 1.19 fold enrichment (6-mer frequency, TF over GST control)
SPIB
  binding signal: 1.28 fold enrichment (6-mer frequency, TF over GST control)
ELK3
  binding signal: 1.19 fold enrichment (6-mer frequency, TF over GST control)

## ATTCAT
FLI1
  binding signal: 1.28 fold enrichment (6-mer frequency, TF over GST control)
ELK1
  binding signal: 1.12 fold enrichment (6-mer frequency, TF over GST control)
GABPA
  binding signal: 1.14 fold enrichment (6-mer frequency, TF over GST control)
ERG
  binding signal: 1.16 fold enrichment (6-mer frequency, TF over GST control)
ELF1
  binding signal: 1.16 fold enrichment (6-mer frequency, TF over GST control)
EHF
  binding signal: 1.12 fold enrichment (6-mer frequency, TF over GST control)
SPI1 [1]
  binding signal: 1.15 fold enrichment (6-mer frequency, TF over GST control)
SPIB
  binding signal: 1.21 fold enrichment (6-mer frequency, TF over GST control)
ELK3
  binding signal: 1.19 fold enrichment (6-mer frequency, TF over GST control)

## TTTTCA
FLI1
  binding signal: 1.12 fold enrichment (6-mer frequency, TF over GST control)
ELK1
  binding signal: 1.19 fold enrichment (6-mer frequency, TF over GST control)
GABPA
  binding signal: 1.3 fold enrichment (6-mer frequency, TF over GST control)
ERG
  binding signal: 1.17 fold enrichment (6-mer frequency, TF over GST control)
ELF1
  binding signal: 1.18 fold enrichment (6-mer frequency, TF over GST control)
EHF
  binding signal: 1.22 fold enrichment (6-mer frequency, TF over GST control)
SPI1 [1]
  binding signal: 1.29 fold enrichment (6-mer frequency, TF over GST control)
SPIB
  binding signal: 1.27 fold enrichment (6-mer frequency, TF over GST control)
ELK3
  binding signal: 1.09 fold enrichment (6-mer frequency, TF over GST control)

## CTTCCG
FLI1
  binding signal: 7.32 fold enrichment (6-mer frequency, TF over GST control)
ELK1
  binding signal: 8.14 fold enrichment (6-mer frequency, TF over GST control)
GABPA
  binding signal: 6.76 fold enrichment (6-mer frequency, TF over GST control)
ERG
  binding signal: 8.96 fold enrichment (6-mer frequency, TF over GST control)
ELF1
  binding signal: 7.37 fold enrichment (6-mer frequency, TF over GST control)
EHF
  binding signal: 7.93 fold enrichment (6-mer frequency, TF over GST control)
SPI1 [2]
  binding signal: 9.8 fold enrichment (6-mer frequency, TF over GST control)
SPIB
  binding signal: 7.71 fold enrichment (6-mer frequency, TF over GST control)
ELK3
  binding signal: 9.13 fold enrichment (6-mer frequency, TF over GST control)

## AAACCC
FLI1
  binding signal: 1.26 fold enrichment (6-mer frequency, TF over GST control)
ELK1
  binding signal: 1.32 fold enrichment (6-mer frequency, TF over GST control)
GABPA
  binding signal: 1.22 fold enrichment (6-mer frequency, TF over GST control)
ERG
  binding signal: 1.25 fold enrichment (6-mer frequency, TF over GST control)
ELF1
  binding signal: 1.32 fold enrichment (6-mer frequency, TF over GST control)
EHF
  binding signal: 1.27 fold enrichment (6-mer frequency, TF over GST control)
SPI1 [1]
  binding signal: 1.22 fold enrichment (6-mer frequency, TF over GST control)
SPIB
  binding signal: 1.34 fold enrichment (6-mer frequency, TF over GST control)
ELK3
  binding signal: 1.36 fold enrichment (6-mer frequency, TF over GST control)

## ATTTCC
FLI1
  binding signal: 3.94 fold enrichment (6-mer frequency, TF over GST control)
ELK1
  binding signal: 3.9 fold enrichment (6-mer frequency, TF over GST control)
GABPA
  binding signal: 3.59 fold enrichment (6-mer frequency, TF over GST control)
ERG
  binding signal: 5.18 fold enrichment (6-mer frequency, TF over GST control)
ELF1
  binding signal: 3.51 fold enrichment (6-mer frequency, TF over GST control)
EHF
  binding signal: 4.16 fold enrichment (6-mer frequency, TF over GST control)
SPI1 [2]
  binding signal: 3.71 fold enrichment (6-mer frequency, TF over GST control)
SPIB
  binding signal: 4.18 fold enrichment (6-mer frequency, TF over GST control)
ELK3
  binding signal: 4.09 fold enrichment (6-mer frequency, TF over GST control)

## TCTCTC
FLI1
  binding signal: 1.37 fold enrichment (6-mer frequency, TF over GST control)
ELK1
  binding signal: 1.27 fold enrichment (6-mer frequency, TF over GST control)
GABPA
  binding signal: 1.36 fold enrichment (6-mer frequency, TF over GST control)
ERG
  binding signal: 1.22 fold enrichment (6-mer frequency, TF over GST control)
ELF1
  binding signal: 1.35 fold enrichment (6-mer frequency, TF over GST control)
EHF
  binding signal: 1.36 fold enrichment (6-mer frequency, TF over GST control)
SPI1 [1]
  binding signal: 1.39 fold enrichment (6-mer frequency, TF over GST control)
SPIB
  binding signal: 1.31 fold enrichment (6-mer frequency, TF over GST control)
ELK3
  binding signal: 1.36 fold enrichment (6-mer frequency, TF over GST control)

From paper PMC7862700, “An all-to-all approach to the identification of sequence-specific readers for epigenetic DNA modifications on cytosine”
